High-throughput results from PubChem.
Shown are actives, neighbours in structure and some others; about 3.3% of the full set was active somewhere.
PfM18AAP inh – blocks P. falciparum M18 aspartyl aminopeptidase | 290,000 tested, 1.2% active | inhibition, % at 7.35 µM | AID 1822 | recombinant PfM18AAP, H-Glu-NHMec fluorogenic cleavage;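 active = inhibition above the campaign mean inhibition over all tested compounds plus 3 SD, cut at about 28% in these data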;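 note: 0% = plate median of test compound wells and 100% = 2 mM ZnCl2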
MBD2 inh – inhibitors of human MBD2 binding to methylated oligonucleotide; Q9UBB5; TR-FRET; 370,000 tested, 0.31% active; AID 686964; inhibition, % at 4.4 µM; in the data active = inhibition above about 13%
Target sequence (Q9UBB5 whole entry, looked up): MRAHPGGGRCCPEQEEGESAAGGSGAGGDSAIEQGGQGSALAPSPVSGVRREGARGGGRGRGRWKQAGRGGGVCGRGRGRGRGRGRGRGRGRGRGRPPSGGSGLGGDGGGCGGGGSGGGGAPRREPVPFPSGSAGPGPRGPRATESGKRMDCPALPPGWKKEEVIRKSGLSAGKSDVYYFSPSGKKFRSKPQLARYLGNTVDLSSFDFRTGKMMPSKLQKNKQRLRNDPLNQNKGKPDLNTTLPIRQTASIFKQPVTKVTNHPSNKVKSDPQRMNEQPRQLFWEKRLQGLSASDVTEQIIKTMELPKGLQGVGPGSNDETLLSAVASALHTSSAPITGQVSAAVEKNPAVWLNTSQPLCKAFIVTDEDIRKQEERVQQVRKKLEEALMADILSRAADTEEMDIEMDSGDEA
PRMT1 inh – blocks human protein arginine methyltransferase 1 | Q99873 | recombinant PRMT1, activity-based probe fluorescence polarization | inhibition, % at 2.79 µM | 370,000 tested, 1.3% active | AID 652257;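 active = inhibition above about 21% made by adding two undisclosed values, limit read from the data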
PfGluPho inh – PfG6PD (Plasmodium falciparum) enzyme inhibition; PfGluPho enzyme, NADPH resazurin-diaphorase fluorescence; inhibition, % at 20 µM; 350,000 tested, 0.78% active;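 active = inhibition reaching at least a set limit at 20 µM in the primary screen, cut at about 59% in these data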;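 note: 0% = DMSO wells with substrate and 100% = DMSO wells lacking glucose-6-phosphate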
UHRF1 MBD2 ctr – blocks human UHRF1 binding to methylated DNA | Q96T88 | UHRF1 binding to methylated oligo, TR-FRET | inhibition, % at 4.4 µM | 370,000 tested, 0.75% active;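 note: UHRF1 SRA domain binding a hemimethylated CpG hairpin DNA probe; 0% = median of test compound wells and 100% = reference inhibitor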
UHRF1 ctr MBD2 – counter-screen for MBD2 inhibitors: human UHRF1 methylated DNA binding inhibitors; shares compounds with MBD2 inh; UHRF1 binding to methylated oligonucleotide, TR-FRET; inhibition, % at 4.4 µM; 1,000 tested, 25% active;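 note: UHRF1 SRA domain binding a labeled hemimethylated CpG hairpin DNA; 0% = vehicle only and 100% = reference inhibitor with vehicle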
MBD2 confirm – MBD2-DBD methyl-DNA binding inhibition, TR-FRET confirmation; 1,000 tested, 26% active; AID 720531; inhibition, % at 4.4 µM; shares compounds with MBD2 inh; TR-FRET MBD2-DBD binding to methylated oligonucleotide; in the data active = inhibition above about 14%
An asterisk follows results filed as active; nt = no result shown. Cut-off read from the data, not from the text of the source, unless noted: active = inhibition above about 21%; inactive = the rest.

SMILES	PfM18AAP inh	MBD2 inh	PRMT1 inh	PfGluPho inh	UHRF1 MBD2 ctr	UHRF1 ctr MBD2	MBD2 confirm
COc1ccc(N(C)C(=O)Nc2ccc3nsnc3c2)cc1	11.6	-2.7	9.0	-6.7	4.4	nt	nt
c1ccc(SC23CC4CC(CC(C4)C2)C3)nc1	nt	13.2*	3.3	3.0	0.6	8.4	3.1
CC1Sc2ccccc2N(Cc2ccc(OC(F)(F)F)cc2)C1=O (stereo not drawn)	nt	25.7*	1.7	nt	17.2	5.3	5.2
O=C(CCC1CCN(C(=O)C2CC=CCC2)CC1)Nc1ccccc1 (stereo not drawn)	nt	-10.8	-2.6	7.8	0.8	nt	nt
CCOC(=O)c1c(C)n(C)c2ccc(OC)c([N+](=O)[O-])c12	-3.6	13.4*	-0.9	11.6	28.6*	8.7	1.4
O=[N+]([O-])c1cccc(I)c1	nt	59.2*	0.7	nt	88.1*	1.0	5.9
Oc1ccc2ccccc2c1CNc1ccccc1	nt	2.3	6.6	26.9	-2.4	nt	nt
CCC1CCCCN1C(=O)COC(=O)c1cccs1 (stereo not drawn)	nt	17.3*	4.1	-0.4	14.2	0.7	7.1
CCCC(=O)Oc1ccc(N(C(=O)CCC)S(=O)(=O)c2cccc([N+](=O)[O-])c2)cc1	-8.0	16.7*	5.3	-18.6	28.3*	5.8	3.4
NNc1nc(-c2ccccc2)cc(-c2ccccc2)n1	12.4	-6.1	-0.1	-4.6	-1.7	nt	nt
C=CCN1C=C(C(=O)OCC)C(=O)CC1	nt	2.7	2.5	nt	0.9	nt	nt
CN1C(=O)CC(N2CCC(C(N)=O)CC2)C1=O (stereo not drawn)	-0.1	3.4	6.6	-11.1	5.1	nt	nt
COc1cc2c(cc1OC)CC(C(=O)NCc1ccccc1)NC2 (stereo not drawn)	11.5	16.9*	0.6	-0.6	0.0	8.6	2.9
COc1ccc(OC)c(C2C(C(=O)Nc3ccccc3OC)=C(C)Nc3nc(CCCO)nn32)c1 (stereo not drawn)	-1.5	2.3	-3.2	14.6	-1.5	nt	nt
Cn1ccnc1SCC(=O)Nc1nc2ccccc2s1	9.7	14.4*	2.4	8.4	4.7	4.8	0.8
CN(CCO)C1CN(Cc2cn(Cc3ccccc3C(F)(F)F)nn2)S(=O)(=O)C1 (stereo not drawn)	nt	2.3	2.4	nt	6.9	nt	nt
CCOc1ccccc1NC=C1C(=O)OC(C)(C)OC1=O	-9.0	13.4*	4.4	-11.0	3.1	6.2	2.8
COC(=O)N1CC(=O)N(OC)C1c1ccc(Cl)cc1Cl (stereo not drawn)	-5.5	15.3*	4.2	4.4	25.2*	11.1	3.6
C=CC[C@@H](CC(=O)NCCO)C(=O)N[C@H](C)COC(=O)[C@@H](CC=C)Cc1ccc(F)cc1	nt	53.1*	0.6	-16.7	-0.3	1.4	1.5
N#CCC[C@H]1CC[C@]2(CCCN(c3ccccc3)C2)O1	nt	-7.2	-1.8	nt	3.0	nt	nt
CC(=O)CC[C@H]1CC[C@]2(CCCN(C(=O)C(C)(C)C)C2)O1	nt	-1.5	4.2	nt	-0.1	nt	nt
Cc1c2cnn(CC(=O)Nc3c(F)c(F)cc(F)c3F)c(=O)c2c(C)n1Cc1ccccc1F	-6.8	13.6*	-2.4	-8.3	15.5	17.7	29.2*
O=C(Cn1ccc(=O)[nH]c1=O)NCCO	2.9	-5.4	-2.1	-11.4	0.7	nt	nt
CCn1nc(C(=O)Nc2nc(-c3ccccn3)cs2)c2ccccc2c1=O	nt	27.0*	3.9	-3.2	-2.5	-2.9	4.4
C=C(C)C(=O)Nc1cccc(C2=NOC3(C2)C[C@@H](C(N)=O)N(C(=O)CCCCC)C3)c1 (stereo partly drawn)	nt	44.1*	5.5	28.3	89.7*	100.3*	82.3*
SMILES	PfM18AAP inh	MBD2 inh	PRMT1 inh	PfGluPho inh	UHRF1 MBD2 ctr	UHRF1 ctr MBD2	MBD2 confirm
Cc1cc(C(=O)N2CCN(c3ncccn3)CC2)cs1	-1.9	16.8*	2.9	-1.9	3.7	-0.8	4.5
COc1cc(C(c2c(C)[nH][nH]c2=O)c2c(C)[nH][nH]c2=O)cc(Cl)c1O	25.6	-5.5	1.1	27.8	-12.1	nt	nt
CCOC(=O)N1CCN(S(=O)(=O)N2CCCC(C(=O)NCc3cc(Br)ccc3OC)C2)CC1 (stereo not drawn)	nt	2.9	3.1	6.1	0.6	nt	nt
Cn1c2ccccc2c(=O)c2c(=O)n(C3CCCCCC3)c(C3CCCCC3)nc21	5.1	-4.5	-4.2	37.4	1.4	nt	nt
O=S1(=O)c2c(cccc2N2CCC[C@H]2CO)O[C@H]2CCN1C2	nt	3.1	-3.8	nt	4.7	nt	nt
O=C(c1ccc(S(=O)(=O)N2CCC(c3nc4ccccc4[nH]3)CC2)cc1)N1CCOCC1	-5.2	14.0*	2.0	18.7	21.7*	6.0	8.7
Nc1ccc(O)c([N+](=O)[O-])c1	nt	-15.8	8.0	34.2	-6.7	nt	nt
Cc1ccccc1-c1nc2ccccc2c(=O)n1/N=C/c1ccc([N+](=O)[O-])cc1	nt	14.9*	-7.3	-16.8	0.7	-0.7	1.4
Cc1ccc(-c2n[nH]c(=S)n2Cc2ccccc2)cc1	-0.1	4.0	7.3	34.4	1.8	nt	nt
COC(=O)C1=C(C)N(Cc2ccccc2C(F)(F)F)C(=NCc2ccc(OC)cc2)NC1c1ccc(Cl)cc1 (stereo not drawn)	nt	1.4	-0.6	nt	-0.7	nt	nt
CCCn1nc2cc(C(=O)NCc3ccc(OC)cc3)ccc2c1OCC	-2.7	14.2*	1.8	-10.0	28.8*	6.1	4.2
Cc1ccccc1C(=O)NN1CC(C(=O)OCc2ccc(Cl)c(Cl)c2)CC1=O (stereo not drawn)	-12.3	4.2	4.7	2.8	0.1	nt	nt
CCNc1c2c3c(cccc3n(C)c1=O)C(=O)c1ccccc1-2	5.0	nt	nt	2.6	nt	nt	nt
C[C@H]1CN([C@@H](C)CO)C(=O)CCCn2nncc2CO[C@@H]1CN(C)S(=O)(=O)c1cccs1	nt	-1.3	-0.6	nt	0.4	nt	nt
Cc1cc2nc3c(=O)[nH]c(=S)[nH]c3nc2cc1NC(=O)C(F)(F)F	18.9	33.0*	164.8*	-3.5	27.5*	-11.0	-11.5
CCOc1ccc(-n2c(COc3ccccc3)nnc2SCc2nc3ccccc3[nH]2)cc1	nt	-2.0	-3.1	nt	-1.4	nt	nt
O=C(/C=C/c1ccco1)N(c1ccccn1)c1ccccn1	10.6	23.4*	9.4	29.8	51.9*	57.4*	27.5*
O=C(O)C1=CCC=CC1C(=O)O (stereo not drawn)	nt	17.3*	4.7	5.2	38.7*	52.3*	20.2*
Cc1ccc(-c2c(C)c(-c3ccc(F)cc3)nc(N)c2C#N)o1	12.0	18.6*	0.5	11.6	-3.4	-0.7	4.5
CCCc1cc(=O)[nH]c2nnc(SCC(=O)Nc3cccc(NC(C)=O)c3)n12	nt	15.5*	2.4	-5.8	1.1	4.7	6.0
COc1ccc(OC)c(/C=N/n2c(COc3ccccc3)n[nH]c2=S)c1	20.2	3.6	12.5	18.1	1.2	nt	nt
